The record followed here is PubChem BioAssay AID2284350 (EPA ToxCast).

SMILES strings stand for the structures. Inconclusive results are not listed. Activity calls are given as the source filed them. Rule for the calls: active = hit-call score of the fitted dose curve at least 0.9, where 1 is the maximum; inconclusive = response in the unintended direction; inactive = score below 0.9.

In this assay the test system is zebrafish Peroxisome Proliferator-activated Receptor alpha (PPARa), gene 563298. In words: ATG_zfPPARa_EcoTox2: Attagene TRANS-FACTORIAL EcoTox-2 HepG2 Assay for zebrafish Peroxisome Proliferator-activated Receptor alpha (PPARa). As to the method: ATG_EcoTox2 is a cell-based, multiplexed assay created by modifying the existing Attagene TRANS-FACTORIAL system to include a panel of nuclear receptors from some or all the following species: human (Homo sapiens), african clawed frog (Xenopus laevis), rainbow trout (Oncorhynchus mykiss), japanese medaka (Oryzias latipes), and zebrafish (Danio rerio). The ECOTOX2-FACTORIAL format uses HepG2, a human liver cell line, with measurements taken at 24 hours after chemical dosing in a 24-well plate. ATG_zfPPARa_EcoTox2 is one of 29 assay components calculated in the ATG_EcoTox2 assay. It is designed to make measurements of mRNA induction, a form of inducible reporter, as detected with fluorescence intensity signals by Reverse transcription polymerase chain reaction (RT-PCR) and Capillary electrophoresis technology.The assay endpoint ATG_zfPPARa_EcoTox2 was analyzed in the positive analysis fitting direction relative to DMSO as the negative control and baseline of activity. Using a type of inducible reporter, measures of mRNA for gain-of-signal activity can be used to understand the reporter gene at the transcription factor-level as they relate to the gene PPARa. Furthermore, this assay endpoint can be referred to as a primary readout, because this assay has produced multiple assay endpoints where this one serves a reporter gene function. To generalize the intended target to other relatable targets, this assay endpoint is annotated to the nuclear receptor intended target family, where the subfamily is non-steroidal.
Human liver HepG2 cells are transiently transfected with multiple reporter transcription units (MRTUs) in 6-well plates using FuGene 6 reagent (Roche; 3 ml FuGene/1 mg DNA). The MRTU constructs are regulated by a cis-regulating element (promoter). Each RTU expresses a GAL4-UAS that regulates the transcription of a nearby target reporter gene sequence. A major difference between the CIS and TRANS system is that in CIS activities of endogenous TFs are measured, whereas the TRANS assay evaluates changes in activities of exogenous, chimeric NR-Gal4 proteins. […] At the end of 24 hour incubation, total RNA was isolated using TriZol reagent (Invitrogen). The isolated RNA is then reverse-transcribed using oligo(dT) primer and Mo-MLV reverse transcriptase (Invitrogen) with DNAse I (Ambion) treatment for 30 min. The one-tenth of the produced cDNA was amplified by PCR using Taq DNA polymerase (Invitrogen) and two reporter sequence-specific primers. The PCR products were fluorescently labeled by primer extension with 6-arboxyfluorescein (6-FAM) 5'-labeled reporter sequence-specific primer (2 min at 95 C, 20 s at 68 C and 10 min at 72 C) and these products were digested with 5U of HpaI (New England Biolabs) for 2h at 37 C. The fragments were purified using Qiaquick PCR columns (Qiagen), analyzed on an ABI 3130xL genetic analyzer (Applied Biosystems) with peak positions identified by using a set of X-rhodamine (ROX)-labeled MapMarker1000 molecular weight standards (BioVentures). The raw capillary electrophoresis data was processed using Attagraph software (Attagene).
`CN(CCOc1ccc(CC2SC(=O)NC2=O)cc1)c1ccccn1` (configuration not stated): the outcome was inactive.
Usually AC50 stands for the concentration giving half of the maximal activity seen. With `Cc1ccc(C)c(OCCCC(C)(C)C(=O)O)c1`, the AC50 was 73.6 µM (active).
For `C[C@@H]1C[C@H]2[C@@H]3CCC4=CC(=O)C=C[C@]4(C)[C@@]3(F)[C@@H](O)C[C@]2(C)[C@@]1(O)C(=O)COP(=O)(O)O`, the call was inactive.
On to `Cc1cccc(Nc2cc(Cl)nc(SCC(=O)O)n2)c1C`, for which the AC50 was 8.62 µM (active).
Still for that read-out and setting: to `Cc1nc(-c2ccc(C(F)(F)F)cc2)sc1C(=O)NCc1ccc(OC(C)(C)C(=O)O)cc1` belongs 0.0769 µM (active); to `CC(C)(Oc1ccc(C2CC2(Cl)Cl)cc1)C(=O)O` (configuration not stated), 71.9 µM (active).
As to `CC(C)OC(=O)C(C)(C)Oc1ccc(C(=O)c2ccc(Cl)cc2)cc1`, the outcome was inactive.
Still for that read-out and setting: with `C=C(c1ccc(C(=O)O)cc1)c1cc2c(cc1C)C(C)(C)CCC2(C)C` the entry was “inactive”; with `Cc1c(C)c2c(c(C)c1O)CCC(C)(COc1ccc(CC3SC(=O)NC3=O)cc1)O2` (configuration not stated), “inactive”.
For the compound `CC(C)(Oc1ccc(Cl)cc1)C(=O)O`, the outcome was inactive.
Consider `CC(C)(Oc1ccc(CCNC(=O)c2ccc(Cl)cc2)cc1)C(=O)O`, for which the AC50 is 21.6 µM (active).
Regarding `CC(c1cc2ccccc2s1)N(O)C(N)=O` (configuration not stated), the compound was classed as inactive.
